The results in this text go back to PubChem BioAssay.

Several values for one entry are separate records, joined by “and”; a condition that tells them apart may be missing. Equal values may be shown once. Activity calls are given as the source filed them. Rule as the data show it, unless noted: active = inhibition above about 80%; inactive = the rest.

Test [1] concerns Aerobactin synthetase IucA (Klebsiella pneumoniae). Description: IucA aerobactin synthetase inhibitors, biochemical, Tocris library, absorbance (AID 1345561; call rule not given here;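 also: 100% = enzyme without compound and 0% = no enzyme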). As to conditions: purified IucA enzyme assay, absorbance (OD) read-out; stronger effect = lower value;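 tested at 8 µM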.
Test [2] can be described thus: sensitizers of A549 cells to miR-34 induction, primary screen, imaging, A549 dox-inducible miR-34, nuclei and caspase counts (AID 1347080;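 active = compounds whose cell count with miR-34 switched on is under 0.7 times the count with it off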). As to conditions: A549 miR-34 inducible, Hoechst nuclei count, 48 h.
A short description of test [3]: viability rescue of complex I mutant cybrids, primary screen, cell-based, galactose medium, ATP luminescence (AID 1645843;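 active = z-score of at least 1.8 in each of two replicates, scored against plate mean and spread of sample wells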;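 also: positive z means more ATP and so rescue of galactose-driven cybrid death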). As to conditions: complex I mutant cybrid cells, 72 h, stronger effect = higher value.
Test [4] is described as follows: survival rescue of mitochondrial mutant cells in low glucose, primary screen, MELAS cybrids, Rieske KO mouse fibroblasts, CellTiter-Glo (AID 1508586;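 active = mean z-score across replicates of 1.96 or higher in either the MELAS or the Rieske mutant cell line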;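 also: z relative to plate mean and SD of compound and empty wells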).
Test [5] can be described thus: LFS_MB_P medulloblastoma growth inhibition, cell-based, chromothripsis tumors, cisplatin or BGB combos (AID 1671449).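 Also: cells exposed for 96 hours; 0% = vehicle DMSO and 100% = killing by high DMSO.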 As to conditions: LFS_MB_P medulloblastoma cells.
The nature of test [6]: HDN33 neuroblastoma growth inhibition, cell-based, chromothripsis tumors, cisplatin or BGB combos (AID 1671450).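 Also: cells exposed to compound for four days; 0% = vehicle DMSO and 100% = cell killing by high DMSO.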 As to conditions: HDN33 neuroblastoma cells, stronger effect = higher value.
Test [7] in a line: ICB984 medulloblastoma cell growth inhibition, synergistic combos for chromothripsis tumors, cisplatin or BGB combos (AID 1671451; call rule not given here;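 also: cells exposed for 96 hours before readout; 0% = vehicle DMSO and 100% = killing by high DMSO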). As to conditions: ICB984 medulloblastoma cells, drug combinations, stronger effect = higher value.
Test [8] can be described thus: LFS_MB_1R medulloblastoma cell growth inhibition, synergistic combos for chromothripsis tumors, cisplatin or BGB combos (AID 1671452).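 Also: cells exposed for 96 hours before readout.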 As to conditions: LFS_MB_1R medulloblastoma cells, stronger effect = higher value.
A short description of test [9]: HTB85 osteosarcoma cell growth inhibition, synergistic combos for chromothripsis tumors, BGB or cisplatin IC20 combos (AID 1671453).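 Also: cells exposed for 96 hours before readout; 0% = vehicle DMSO and 100% = high DMSO killing control.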 As to conditions: HTB85 osteosarcoma cells, drug combinations, stronger effect = higher value.
Test [10] in a line: CRL2098 osteosarcoma cell growth inhibition, synergistic combos for chromothripsis tumors, BGB or cisplatin IC20 combos (AID 1671454).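 Also: cells exposed for 96 h before readout; 0% = vehicle DMSO and 100% = killing by high DMSO.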 As to conditions: CRL2098 osteosarcoma cells, drug combinations, stronger effect = higher value.
A short description of test [11]: HD-MB03 medulloblastoma cell growth inhibition, synergistic combos for chromothripsis tumors, BGB or cisplatin IC20 combos (AID 1671455; in the data active = inhibition above about 83%;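 also: 0% = vehicle DMSO and 100% = high DMSO as cytotoxic control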). As to conditions: HD-MB03 medulloblastoma cells, stronger effect = higher value.
Test [12] in a line: UWB1.289 ovarian carcinoma cell growth inhibition, synergistic combos for chromothripsis tumors, BGB or cisplatin combos (AID 1671456).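 Also: cells exposed to compound for four days; 0% = vehicle DMSO and 100% = killing by high DMSO.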 As to conditions: UWB1.289 ovarian carcinoma cells, stronger effect = higher value.
Test [13] in a line: LFS_MB_2R medulloblastoma cell growth inhibition, synergistic combos for chromothripsis tumors, cisplatin combos (AID 1671457).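 Also: cells exposed to compound for four days before readout.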 As to conditions: LFS_MB_2R medulloblastoma cells, stronger effect = higher value.
Test [14] is described as follows: MDA-MB-436 breast carcinoma cell growth inhibition, synergistic combos for chromothripsis tumors, BGB or cisplatin combos (AID 1671458; call rule not given here;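 also: cells exposed for 96 hours; 0% = vehicle DMSO and 100% = killing by high DMSO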). As to conditions: MDA-MB-436 breast carcinoma growth inhibition, drug combinations, stronger effect = higher value.
Test [15] is described as follows: UWB1.289_BRCA1 ovarian cancer growth, cell-based, BGB or cisplatin combinations (AID 1671459). As to conditions: UWB1.289 BRCA1 ovarian carcinoma, drug combinations, stronger effect = higher value.
Test [16] is described as follows: human astrocyte viability loss, single and combined drugs, cytotoxicity control for chromothriptic childhood tumor combination screen, cell-based, BGB or cisplatin IC20 combos (AID 1671460).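 Also: cells exposed to compounds for 96 hours before viability readout; 0% = vehicle and 100% = killing control.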 As to conditions: Human astrocytes, drug combinations, stronger effect = higher value.
Test [17] can be described thus: growth inhibition of BT084 medulloblastoma cells, cell-based, ICGC_MB145, cisplatin and BGB IC40 combos (AID 1671461).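 Also: cells exposed to drugs for 96 hours; 0% = vehicle DMSO and 100% = high DMSO full killing control.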 As to conditions: drug combinations, stronger effect = higher value.
Test [18] can be described thus: growth inhibition of RCMB18 medulloblastoma cells, cell-based, cisplatin and BGB IC40 combos (AID 1671462).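 Also: cells exposed to compound for four days.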 As to conditions: stronger effect = higher value.
The nature of test [19]: growth inhibition of CRL1545 osteosarcoma cells, cell-based, cisplatin and BGB IC20 combos (AID 1671464).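 Also: cells exposed to compound for 96 hours before readout; 0% = vehicle DMSO and 100% = high DMSO killing control.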 As to conditions: stronger effect = higher value.
[20] abbreviates: stronger effect = lower value, cell number ratio, induced over uninduced.
[21] abbreviates: measured here: relative caspase fold change +Dox/-Dox.
The mark [22] stands for this setting: measured here: total cells with miR-34 induction, stronger effect = lower value.
Where [23] appears, read: measured here: total cells without miR-34 induction.
[24] abbreviates: MELAS cybrid survival, CellTiter-Glo 48 h, stronger effect = higher value.
The mark [25] stands for this setting: Rieske KO mouse fibroblast survival, CellTiter-Glo 72 h.
The mark [26] stands for this setting: measured here: combination with BGB IC40, at 0.05 µM.
Setting [27] is: measured here: with BGB IC20 combination, at 0.5 µM.
Where [28] appears, read: measured here: with cisplatin IC20 combination, at 0.5 µM.
[29] abbreviates: measured here: combination with cisplatin, at 0.5 µM.
Where [30] appears, read: measured here: combination with cisplatin, at 5 µM.

The remaining activity is the signal under treatment as a percentage of the control signal. Regarding `Cc1noc(NS(=O)(=O)c2cccc3c(N(C)C)cccc23)c1C`, the remaining activity in test [1] was 116% (inactive). The fold change in [2] (setting [20]) is 0.967 (inactive); in test [2] (setting [21]) it was 0.84. Also, the cell count in test [2] (setting [22]) turned out to be 8350; in test [2] (setting [23]) it was 8630. Besides, the z-score in [3] is -0.135 (inactive).

Regarding `Cc1cc(F)c(Nc2ncnc3cc(OCc4ccccc4)ccc23)cc1O`, the remaining activity in test [1] is 105% (inactive). For the same molecule, the fold change is 0.94 (inactive) and 0.947 (inactive) in test [2] (setting [20]); 0.62 and 2.22 in test [2] (setting [21]). Besides, the cell count in test [2] (setting [22]) was 7080 and 7020; in test [2] (setting [23]), 7530 and 7420. Further, the z-score in [4] (setting [24]) is 0.202 (inactive); in test [4] (setting [25]) it was 0.0931; in test [3], 1.85 (inactive).

Consider `O=C(CCCCCN1C(=O)c2cccc3cccc(c23)C1=O)NO`, for which, in [1], the remaining activity was 87.2% (inactive). Further, the fold change is 0.869 (inactive) and 1.23 (inactive) in test [2] (setting [20]); 0.881 and 1.17 in test [2] (setting [21]). Also, the cell count in [2] (setting [22]) is 1710 and 2290; in test [2] (setting [23]) it was 1970 and 1860. Further, the z-score is 1.18 (inactive) in [4] (setting [24]), 1.2 in test [4] (setting [25]) and -0.53 (inactive) in test [3].

With `OC(CN1CCNCC1)Cn1c2ccc(Br)cc2c2cc(Br)ccc21` (centres undefined), the remaining activity in test [1] was 103% (inactive). The fold change was 1.43 (inactive) in [2] (setting [20]) and 0.602 in test [2] (setting [21]). In addition, the cell count came to 284 in test [2] (setting [22]) and 198 in test [2] (setting [23]). In addition, the z-score in test [3] is -0.705 (inactive).

What is called inhibition is the change of the read-out against control, counted positive when it falls. Turning to `O=C(COc1cccc2c(=O)[nH]ccc12)c1ccccc1`, the remaining activity in test [1] is 129% (inactive). The fold change in [2] (setting [20]) was 0.93 (inactive) and 0.917 (inactive); in test [2] (setting [21]) it was 0.39 and 1.29. For the same molecule, the cell count was 8870 and 8400 in test [2] (setting [22]); 9530 and 9170 in [2] (setting [23]). Besides, the results for the z-score in test [4] (setting [24]), in test [4] (setting [25]) and in test [3] were -0.468 (inactive), 0.438 and -0.28 (inactive), respectively. For the same molecule, the inhibition is -16.5% (inactive) in [5] (at 0.5 µM, stronger effect = higher value); -16.8% in [5] (measured here: combination with BGB IC20, at 0.005 µM); -36.3% in [5] (measured here: combination with BGB IC40, at 0.005 µM); -53.7% in test [5] (setting [26]); -36.1% in test [5] (measured here: combination with cisplatin, at 0.5 µM, stronger effect = higher value); -39.6% in test [5] (measured here: combination with cisplatin, at 5 µM, stronger effect = higher value). Besides, the inhibition in test [6] (BGB combo, at 5 µM) is -30.5%; in test [6] (at 0.5 µM), -19.3% (inactive); in test [6] (cisplatin combo, at 5 µM), 0.128%; in [6] (setting [27]) it was -14.4%; in [6] (setting [28]) it was -33.6%; in test [6] (single agent, at 5 µM) it was 5.27%. Further, the inhibition is -2.15% in test [7] (BGB IC20 combo, at 0.005 µM); -17.7% in [7] (BGB IC40 combo, at 0.005 µM); -10.1% in test [7] (BGB IC40 combo, at 0.05 µM); -21.4% (inactive) in test [7] (at 0.5 µM); -14.1% in [7] (cisplatin combo, at 0.05 µM); -12.6% in test [7] (cisplatin combo, at 0.5 µM). Besides, the inhibition was -29.1% in [7] (cisplatin combo, at 5 µM); -6.87% in [7] (measured here: 5 uM single agent, at 5 µM); -3.67% (inactive) in [8] (at 0.5 µM); 3.04% in [8] (setting [26]); 4.91% in [8] (setting [29]); -55.9% in test [8] (setting [30]). In addition, the inhibition in test [9] (at 0.5 µM) was -2.5% (inactive); in [9] (measured here: with BGB IC20, at 0.5 µM), -2.96%; in test [9] (measured here: with BGB IC20, at 5 µM), -14.8%; in test [9] (measured here: with cisplatin IC20, at 0.5 µM), -15.8%; in test [9] (measured here: with cisplatin IC20, at 5 µM), -9.52%; in [9] (single agent, at 5 µM), -11.8%. Also, the inhibition in [10] (at 0.5 µM) is -77.2% (inactive); in [10] (measured here: combination with BGB at IC20, at 0.5 µM) it was -43.7%; in [10] (measured here: combination with cisplatin at IC20, at 0.5 µM), -122%; in [11] (at 0.5 µM), -12.7% (inactive); in test [11] (measured here: combo with BGB at IC20, at 0.5 µM) it was -9.35%; in test [11] (measured here: combo with cisplatin at IC20, at 0.5 µM) it was -24.1%. The inhibition was -8.68% (inactive) in [12] (at 0.5 µM); -22.4% in test [12] (measured here: inhibition with BGB combination, at 0.05 µM); -23.8% in test [12] (measured here: inhibition with cisplatin combination, at 0.05 µM); -15.2% (inactive) in [13] (at 0.5 µM); -23.3% in test [13] (setting [29]); -11.3% in [13] (setting [30]). Further, the inhibition was -8.48% (inactive) in test [14] (at 0.5 µM); -12.1% in test [14] (measured here: BGB combination, at 0.5 µM); -20.7% in [14] (measured here: BGB combination, at 5 µM); -11.8% in [14] (measured here: cisplatin combination, at 0.5 µM); -15.5% in test [14] (measured here: cisplatin combination, at 5 µM); 17.1% in test [15] (BGB combination, concentration series, at 5 µM). The inhibition is -4.72% (inactive) in test [15] (at 0.5 µM); -1.24% in test [15] (cisplatin combination, concentration series, at 5 µM); 18.8% (inactive) in [16] (at 0.5 µM); 3.19% in test [16] (measured here: combo with BGB IC20, at 0.5 µM); 27.2% in [16] (measured here: combo with cisplatin IC20, at 0.5 µM); -16.5% (inactive) in test [17] (at 0.5 µM). Moreover, the inhibition in test [17] (cisplatin combination, at 0.5 µM) was -34.9%; in test [17] (cisplatin combination, at 5 µM), -2.7%; in [17] (measured here: BGB IC40 combination 0.05 uM, at 0.05 µM), -29.5%; in test [17] (single agent, at 5 µM), 2.36%; in test [18] (at 0.5 µM), -1.53% (inactive); in test [18] (cisplatin combo, at 5 µM), -22.8%. The inhibition in [18] (measured here: BGB IC40 combination, at 0.05 µM) is -14.7%; in test [18] (setting [29]), -4%; in [18] (single agent, at 5 µM) it was -18.5%; in test [19] (at 0.5 µM) it was -12.7% (inactive); in test [19] (setting [27]), -33.3%; in [19] (setting [28]), -4%. For the same molecule, the inhibition in [19] (single agent, at 0.05 µM) was 2.29%; in test [19] (single agent, at 5 µM), -29.9%.
